# In PubChem BioAssay (NCATS):
# Inconclusive results are not listed. Active and inactive are the calls of the source. The call rests on the fitted dose curve.
# Assay: Primary qHTS for inhibitors of MERS-S pseudo-typed particle cell entry (AID 1479149); further: nearly all actives have a fitted effect of over 60% in size
# Conditions: MERS-S pseudotyped particle entry, luciferase; series mostly up to 57.1 µM; activity change, negative = inhibition: at the top concentration
# On the % scale 0 is the no-effect control and ±100 the full control effect.
SMILES,outcome,"activity change, negative = inhibition"
COc1ccc2cccc(CCNC(C)=O)c2c1,inactive,
CCOP(=S)(OCC)Oc1ccc2c(C)c(Cl)c(=O)oc2c1,inactive,
NNC(=O)c1ccncc1,inactive,
Cc1ccccc1C(=O)N1CC/C(=N\OS(=O)(=O)O)c2ccc(Cl)cc21,inactive,
CN1C(=O)OC(C)(C)C1=O,inactive,
CCOc1cc(OCC)c(C(=O)CCC(=O)O)cc1OCC,inactive,
CC(C)(C)c1ccc(O)cc1,inactive,
COc1ccc(C2C(=O)c3ccccc3C2=O)cc1,inactive,
NC(=O)NC(=O)Cc1ccccc1,inactive,
CC(C)(C)NCC(O)COc1cccc2c1C[C@H](O)[C@H](O)C2 (some centres not stated),inactive,
O=C(O)CCCCCCCC(=O)O,inactive,
COc1ccc(C2CNC(=O)C2)cc1OC1CCCC1 (configuration not stated),inactive,
OCCOCCN1CCN(C2=Nc3ccccc3Sc3ccccc32)CC1,inactive,
C[C@@H](N)[C@@H](O)c1ccccc1,inactive,
CCCCOCCOC(=O)c1cccnc1,,-2.21% (inactive)
CC[N+](CC)(CC)CCOc1cccc(OCC[N+](CC)(CC)CC)c1OCC[N+](CC)(CC)CC,inactive,
CC(C)=CCC/C(C)=C/CC/C(C)=C/CCC(=O)OC/C=C(\C)CCC=C(C)C,,-39.5% (inactive)
COC(=O)c1cccnc1,,8.06% (inactive)
CC[C@@]1(O)C(=O)OCc2c1cc1n(c2=O)Cc2c-1nc1ccccc1c2/C=N/OC(C)(C)C,,-71.5% (inactive)
CC(C)(C)NCC(O)COc1ccccc1OCC1CCCO1 (configuration not stated),inactive,
Cc1cnc(NC(=O)C2=C(O)c3ccccc3S(=O)(=O)N2C)s1,,-29.2% (inactive)
CN1C(CSCC(F)(F)F)Nc2cc(Cl)c(S(N)(=O)=O)cc2S1(=O)=O (configuration not stated),,-15.5% (inactive)
